From PubChem BioAssay (Tox21)
Several values for one entry are separate records, joined by “and”; a condition that tells them apart may be missing. Identical values can stand only once. Records with an inconclusive call do not appear. Unmarked numbers belong to inactive results. Activity calls are given as the source filed them. The call rests on the fitted dose curve; in most records, active means well fitted cell-killing curve with a large enough effect in the repeat runs; inconclusive means weak or mixed curves, or effect the other way; inactive means no such curve, though single readings can be large or run the other way.

Assay: qHTS assay to identify small molecule antagonists of the glucocorticoid receptor (GR) signaling pathway - cell viability counter screen (AID 720693); further: nearly all actives have a fitted effect of over 55% in size
Details: GR-bla HeLa viability, CellTiter-Glo luminescence, 18 h, with 5 nM dexamethasone present; series mostly up to 58.5 µM; viability change, negative = cytotoxic: at the top concentration
On the % scale 0 is the no-effect control and ±100 the full control effect; potency means the concentration at half of the fitted maximal effect.

| Compound | viability change, negative = cytotoxic | Potency |
| --- | --- | --- |
| O=S(=O)(Cl)c1ccccc1 | -1.96% [at 78.9 µM] |  |
| C#CCOC(C(=O)OCCN(C)C)(c1ccccc1)c1ccccc1 | -7.33% |  |
| BrCCCCBr | -14% |  |
| CCn1cc[n+](C)c1 |  | inactive |
| COC(=O)C(Br)CBr (stereo unspecified) | 1.58% |  |
| N#Cc1ccc(Cl)cc1 | -3.39% |  |
| CCN(C)N=O | 10.4% |  |
| ClCc1ccccc1 | 17.8% |  |
| CC(C)(C)c1cc([N+](=O)[O-])cc([N+](=O)[O-])c1O |  | 1.09 µM (active) |
| CCOP(=O)(OCC)O/C(=C/Cl)c1ccc(Cl)cc1Cl |  | inactive |
| C=CCC1([C@H](C)CCC)C(=O)NC(=O)NC1=O | -0.263% |  |
| C=CCN1CC[C@]23c4c5ccc(O)c4O[C@H]2C(=O)CC[C@@]3(O)[C@H]1C5 |  | inactive |
| COc1nn(C(=O)NS(=O)(=O)c2ccccc2OC(F)(F)F)c(=O)n1C | -2.63% |  |
| O=C(O)CC(Cl)C(=O)O (stereo unspecified) | -2.38% [at 78.9 µM] |  |
| O=C1CN=C(c2ccccc2)c2cc(Cl)ccc2N1CC1CC1 |  | inactive |
| C=CC(C)=O | 18.1% |  |
| CCOc1nc(F)cc2nc(S(=O)(=O)Nc3c(Cl)cccc3Cl)nn12 | -0.619% |  |

| Compound | viability change, negative = cytotoxic | Potency |
| --- | --- | --- |
| O=C(CBr)OCc1ccccc1 | -1.68% |  |
| C=CC(=O)OC(C)(C)C | -0.737% |  |
| C(=NC1CCCCC1)=NC1CCCCC1 |  | inactive |
| Cn1cc[n+](C)c1 (tested in a mixture with another compound) | 0.531% [at 78.9 µM] |  |
| CNC(C)Cc1ccccc1OC (stereo unspecified) | 0.0938% |  |
| O=[Se]=O | -24.5% |  |
| ClCC(Br)CBr (stereo unspecified) | 2.38% |  |
| ClCCCCBr | 0.602% [at 78.9 µM] |  |
| CCOP(=S)(OCC)SCn1nnc2ccccc2c1=O | -2.61% |  |
| CC(O)(CS(=O)(=O)c1ccc(F)cc1)C(=O)Nc1ccc(C#N)c(C(F)(F)F)c1 (stereo unspecified) |  | inactive |
| COc1cc(CC(C)N)cc2c1OCO2 (stereo unspecified) | 7.52% [at 78.9 µM] |  |
| O=C(O)C(F)(F)C(F)(F)C(F)(F)C(F)(F)C(F)(F)C(F)(F)C(F)(F)C(F)(F)C(F)(F)C(F)(F)F | 22.8% |  |
| CCOC(=O)CBr | -6.12% [at 78.9 µM] |  |
| O=C(O)C(F)(F)C(F)(F)C(F)(F)C(F)(F)C(F)(F)C(F)(F)C(F)(F)C(F)(F)C(F)(F)F | 13.9% |  |
| COc1c(C(C)(C)C)cc([N+](=O)[O-])c(C)c1[N+](=O)[O-] | 8.9% |  |
| N#CCc1ccccc1 | 15.5% [at 78.9 µM] |  |
| CCOP(=O)(OCC)SCCSCC | 15.5% |  |

Assay: qHTS assay for identifying genotoxic compounds that show differential cytotoxicity against isogenic chicken DT40 cell lines with known DNA damage response pathways - wild type cell line (AID 743012); further: nearly all actives have a fitted effect of over 60% in size
Details: DT40 wild type chicken cells viability, CellTiter-Glo, 40 h; series mostly up to 68.4 µM; activity change, negative = cytotoxicity: at the top concentration
Procedure, shortened: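 Endpoint: CellTiter-Glo luminescence, 30 min RT. Cells: wild type DT40, 300/well. Exposure: compounds in DMSO, 40 h, 37 C/5% CO2, after ~0.5 h pre-incubation.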

| Compound | activity change, negative = cytotoxicity | Potency |
| --- | --- | --- |
| O=S(=O)(Cl)c1ccccc1 | 12% [at 95 µM] |  |
| C#CCOC(C(=O)OCCN(C)C)(c1ccccc1)c1ccccc1 | -10.1% |  |
| BrCCCCBr | 7.25% |  |
| CCn1cc[n+](C)c1 |  | inactive |
| COC(=O)C(Br)CBr (stereo unspecified) | 13.8% |  |
| N#Cc1ccc(Cl)cc1 | 26.7% |  |
| CCN(C)N=O | -1.08% |  |
| ClCc1ccccc1 | -0.41% |  |
| CC(C)(C)c1cc([N+](=O)[O-])cc([N+](=O)[O-])c1O |  | 19.3 µM (active) |
| CCOP(=O)(OCC)O/C(=C/Cl)c1ccc(Cl)cc1Cl |  | 11.9 µM (active) and 15.4 µM (active) |
| C=CCC1([C@H](C)CCC)C(=O)NC(=O)NC1=O | -12.7% |  |
| C=CCN1CC[C@]23c4c5ccc(O)c4O[C@H]2C(=O)CC[C@@]3(O)[C@H]1C5 |  | inactive |
| COc1nn(C(=O)NS(=O)(=O)c2ccccc2OC(F)(F)F)c(=O)n1C | 0.558% |  |
| O=C(O)CC(Cl)C(=O)O (stereo unspecified) | 2.75% [at 95 µM] |  |
| O=C1CN=C(c2ccccc2)c2cc(Cl)ccc2N1CC1CC1 |  | 18.8 µM (active) |
| C=CC(C)=O | 11.3% |  |
| CCOc1nc(F)cc2nc(S(=O)(=O)Nc3c(Cl)cccc3Cl)nn12 | 34.5% |  |
